Assay outcomes: PubChem BioAssay, The Scripps Research Institute Molecular Screening Center
HTR5A inv ag: HTR5A inverse agonists in luminescence cell assay, primary screen, counter-screen for OPRM1-OPRD1 heterodimer inverse agonist project, full-deck HTS; 5-hydroxytryptamine receptor 5A (Homo sapiens), P47898; HTR5A cell line, inverse agonism; inhibition, % at 9.3 µM; actives 0.083% (n = 340,000); in the data active = inhibition mostly above about 23%, no sharp cut-off; inactive = mostly below about 18%;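 note: 0% = cells with DMSO and 100% = no-cell wells with DMSO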
Target sequence (P47898 whole entry, looked up): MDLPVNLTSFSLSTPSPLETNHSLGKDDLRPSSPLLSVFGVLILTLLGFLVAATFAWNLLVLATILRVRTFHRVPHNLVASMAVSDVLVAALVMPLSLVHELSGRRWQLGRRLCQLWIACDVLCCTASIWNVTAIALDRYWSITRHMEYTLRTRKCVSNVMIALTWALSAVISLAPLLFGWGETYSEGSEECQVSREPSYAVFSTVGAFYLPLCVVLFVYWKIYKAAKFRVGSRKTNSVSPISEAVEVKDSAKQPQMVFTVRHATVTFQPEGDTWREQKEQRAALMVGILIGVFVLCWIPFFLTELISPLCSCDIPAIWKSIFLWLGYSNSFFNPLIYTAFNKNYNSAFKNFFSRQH
HTR5A ag ctr: HTR5A agonists in luminescence cell assay, primary screen, counter-screen for OPRM1-OPRD1 heterodimer agonist project, full-deck HTS; 5-hydroxytryptamine receptor 5A (Homo sapiens), P47898; cell-based; activation, % at 9.3 µM; actives 0.61% (n = 340,000); in the data active = activation mostly above about 9.5%, no sharp cut-off; inactive = mostly below about 7.6%;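 note: 0% = cells with vehicle only and 100% = reference agonist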
MOR-DOR inv ag-1: inverse agonists of MOR-DOR heterodimerization, primary screen, cell-based, luminescence. Mu-type opioid receptor (Homo sapiens) + Delta-type opioid receptor (Homo sapiens), …. cell-based MOR-DOR heterodimer luminescence, inverse agonism. inhibition, % at 9.3 µM. actives 0.21% (n = 340,000). AID 504357, 2011; in the data active = inhibition above about 22%, passing the limit was not always enough;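 note: 0% = cells with DMSO and 100% = wells without cells with DMSO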
MOR-DOR ag: agonists of OPRM1-OPRD1 heterodimerization, primary screen, cell-based, luminescence; Mu-type opioid receptor (Homo sapiens) + Delta-type opioid receptor (Homo sapiens), …; cells; activation, % at 9.3 µM; actives 0.3% (n = 340,000); in the data active = activation above about 18%;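 note: 0% = vehicle-treated cells and 100% = reference agonist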
MOR-DOR ag conf: agonists of MOR-DOR heterodimerization, confirmation, cell-based, luminescence | shares compounds with MOR-DOR ag | cells, luminescence complementation | activation, % at 9.3 µM | actives 45% (n = 830); in the data active = activation above about 18%;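 note: 0% = vehicle-treated cells and 100% = reference agonist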
HTR5A ag counter: HTR5A agonists in cells, counter-screen for OPRM1-OPRD1 heterodimer agonist project, cell-based, luminescence. HTR5A agonist counterscreen. shares compounds with MOR-DOR ag. AID 504905, 2011. actives 8% (n = 830). activation, % at 9.3 µM; in the data active = activation above about 17%;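 note: 0% = vehicle-treated cells and 100% = reference agonist response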
OPRM1-D1 inv cf: inverse agonists of MOR-DOR heterodimerization, confirmation, cell-based, luminescence; shares compounds with MOR-DOR inv ag-1; actives 20% (n = 580); cells expressing OPRM1/OPRD1 heterodimer; inhibition, % at 9.3 µM; in the data active = inhibition above about 32%;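 note: 0% = cells with DMSO and 100% = wells lacking cells with DMSO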
HTR5A inv ctr2: HTR5A inverse agonists, counter-screen for OPRM1-OPRD1 inverse agonist project, cell-based, luminescence. 580 tested, under 10 active. inhibition, % at 9.3 µM. AID 504914, 2011. HTR5A-expressing cells, inverse agonism. shares compounds with MOR-DOR inv ag-1;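 note: 0% = cells with DMSO and 100% = no-cell wells with DMSO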
MOR-DOR inv ag-2: inverse agonists of MOR-DOR heterodimerization, counter-screen for HTR5A inverse agonist project, cell-based, luminescence; shares compounds with HTR5A inv ag; 190 tested, under 10 active; inhibition, % at 9.3 µM; U2OS counter-screen cells, complementation luminescence;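 note: 0% = cells with DMSO and 100% = wells without cells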
HTR5A inv confrm: HTR5A inverse agonists, retest of hits, confirmation, cell-based, luminescence | shares compounds with HTR5A inv ag | HTR5A-expressing cells, inverse agonism | inhibition, % at 9.3 µM | 190 tested, under 10 active | AID 504916, 2011;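 note: 0% = cells with DMSO and 100% = no cells with DMSO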
An asterisk follows results filed as active; i = inactive; . = no result given. Only some compounds are listed: those with a hit (about 1.1% of all), similar ones and a draw of the others. Unless noted, the rule behind the calls is not given here.

SMILES | HTR5A inv ag | HTR5A ag ctr | MOR-DOR inv ag-1 | MOR-DOR ag | others
CC1CN(O)C2CCc3nonc3C12O (centres undefined) | 22 | -9 | 43* | -9 | OPRM1-D1 inv cf=-23;HTR5A inv ctr2=-6
COc1ccc(-c2ccc3n2Cc2cnnn2-c2ccccc2-3)cc1 | -4 | 1 | 4 | -1
COC(=O)C1=C(c2ccc(C(C)=O)cc2)C[C@@H]2CC[C@H]1N2C(=O)NCc1ccc(C(F)(F)F)cc1 | -35 | 0 | 16 | -3
CN1CC[C@]23c4c5ccc(O)c4OC2C(O)C=CC3[C@H]1C5 (some centres undefined) | -15 | 7 | . | . | HTR5A ag counter=-2
C[C@]12CCC3C(CC[C@@H]4C[C@@H](O)CC[C@]34C)C1CC[C@@H]2O (some centres undefined) | -6 | 2 | 13 | -2
CC1OC(OC2C=C3CCC4C(CCC5(C)C(c6ccc(=O)oc6)CCC45O)C3(C)CC2)C(O)C(OC2OC(CO)C(O)C(O)C2O)C1O (centres undefined) | -99 | 26* | -401 | 92* | MOR-DOR ag conf=2;HTR5A ag counter=0
O=C1NC(=O)C(C2CCCCCC2)C(=O)N1 | 19 | -5 | 3 | -1
NC(Cc1ccc(O)cc1)C(=O)NN=Cc1ccc(N(CCCl)CCCl)cc1 (centres undefined) | -19 | 5 | 19 | -4
CC1CN(O)C2CCc3c(no[n+]3[O-])C12O (centres undefined) | -29 | 3 | 31* | -5 | OPRM1-D1 inv cf=-29;HTR5A inv ctr2=3
Cc1cc(NC(=O)CCl)nn1C | -18 | 6 | -469 | 91* | MOR-DOR ag conf=1;HTR5A ag counter=2
CC1CC(C)OP(=O)(OCCC#N)O1 (centres undefined) | -28 | 7 | -1 | 0
CC[C@H](OC(C)=O)C(C[C@H](C)N(C)C)(c1ccccc1)c1ccccc1 | 4 | -2 | i | 221* | MOR-DOR ag conf=2;HTR5A ag counter=52*
CCSC(=O)N1CCCCCC1 | 1 | 0 | 3 | -1
N#CC1C(C#N)C2CCC1C1C2N1c1ccccc1 (centres undefined) | -15 | 4 | 15 | -3
Cc1ccc(N/N=C/c2c(O)n(-c3ccccc3)c(=O)[nH]c2=O)cc1 | 0 | 0 | 32* | -7 | OPRM1-D1 inv cf=-10;HTR5A inv ctr2=-1
CCC1CCCCN1CC(=O)c1ccc(OC(F)F)cc1 (centres undefined) | 17 | 6 | 42* | -8 | OPRM1-D1 inv cf=14;HTR5A inv ctr2=41
O=C(CN1CCCCC1)c1cccc(Br)c1 | 3 | -3 | 68* | -13 | OPRM1-D1 inv cf=-444;HTR5A inv ctr2=-13
C[C@]12CCC(=O)C=C1C=CC1C2CC[C@@]2(C)C1CC[C@@H]2O (some centres undefined) | 3 | -1 | 21 | -4
CC1CC2(C)C(CCC3C2CCC2(C)C(OP(=O)(N4CC4)N4CC4)CCC32)CC1=O (centres undefined) | 7 | -2 | 5 | -1
CC1CCCN(CC(=O)c2ccc(Cl)c(Cl)c2)C1 (centres undefined) | 25 | -6 | 71* | -14 | OPRM1-D1 inv cf=66*;HTR5A inv ctr2=5
CCC(C)N1C(=O)NC(=O)C2(Cc3c(ccc4ccccc34)N(C)C2)C1=O (centres undefined) | -30 | 13 | -126 | 20* | MOR-DOR ag conf=215*;HTR5A ag counter=-1
C#C[C@]1(O)CCC2C3C(=O)C=C4C(Cl)=CCC[C@]4(C)C3CC[C@@]21C (some centres undefined) | -15 | 4 | 14 | -3
ClCCN(CCCl)c1ccc(-n2cnc3c(Cl)ncnc32)cc1 | 15 | -4 | 14 | -3
O=[N+]([O-])c1oc2ccc3ccccc3c2c1CCO | -4 | 1 | -9 | 2
COc1ccc2c(c1)NP(=S)(Oc1ccccc1)N2 (centres undefined) | -33 | 9.4* | -4 | 1
SMILES | HTR5A inv ag | HTR5A ag ctr | MOR-DOR inv ag-1 | MOR-DOR ag | others
CCOC(=O)C1(CCc2ccccc2)CCN(C2CCSCC2)CC1 | 7 | -3 | -10 | 2
CC1=NCCc2c1[nH]c1ccccc21 | -40 | 5 | -108 | 19* | MOR-DOR ag conf=6;HTR5A ag counter=12
CN(C)C(CNC(=O)Cc1ccc(Br)cc1)c1ccccc1 (centres undefined) | 2 | -1 | i | 141* | MOR-DOR ag conf=214*;HTR5A ag counter=-5
COc1ccc(CNC(=O)C(NC(C)=O)C(C)C)cc1OC (centres undefined) | 18* | -7 | 10 | -2 | MOR-DOR inv ag-2=5;HTR5A inv confrm=-8
CC12CC[C@H]3[C@@H](CCC4(O)C[C@H](O)CCC34/C=N/NC(=O)c3ccccc3F)C1(O)CCC2C1=CC(=O)OC1 (some centres undefined) | 9 | 11 | -64 | 13
CN1C(=O)NC(=O)C2(CCCC2)C1=O | 9 | -2 | 15 | -3
COc1ccc2nc3c(C)n(C)ccc-3c2c1 | 1 | 0 | 9 | -2
CC(=O)OC1CC2(O)C3CCC4CC(O)CCC4(C)C3CCC2(C)C1C1=CC(=O)OC1 (centres undefined) | -108 | 28* | -356 | 81* | MOR-DOR ag conf=1;HTR5A ag counter=62*
CCCCn1c(N)c(C(=O)NCCN2CCOCC2)c2nc3ccccc3nc21 | -1 | 0 | 15 | -3
